Measured values as given in article PMC6212833.
Among all 2,000 compounds or so, about 15 (0.8%) showed an effect of 50% or more. Many of the other results were omitted from the sample, so strong results are more common in it than they were. *1 amine or outer side, *2 acyl side, *3 side chain or, on linkers, in order; H or OH if unused. Where a SMILES comes first, the peptide text is derived from it. Bridges are numbered along the chain shown (N, C = ends). X1 = O=C(CCC[*:2])[*:1]

Test system: Balamuthia mandrillaris (ATCC PRA-291) trophozoites, axenic culture
Assay: primary screen, percent inhibition; higher = more effect of the substance;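 note: 0% = vehicle wells and 100% = lysate wells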
Settings: 20 µM
Description: Screening of a clinically approved library of compounds, compiled by the Small Molecule Discovery Center (SMDC) at the UCSF, was completed at 20 µM in 0.2% DMSO. All 2,177 drugs in the library were stored as 10 mM stocks dissolved in 100% DMSO (Sigma-Aldrich) at −20°C. B. mandrillaris amoebae were resuspended in axenic medium and distributed into opaque 384-well plates (Corning) at a density of 3,000 amoebae per well using a BioMek NX liquid handler. Negative-control wells were treated with vehicle only (0.2% DMSO in axenic medium), and positive-control wells simulating total destruction of amoebae were seeded with amoeba lysate generated by 3 consecutive freeze-thaw cycles. Following 72 h of incubation, 30 µl of CellTiter Glo reagent (CTG; Promega) was added to each well. The luminescence was measured with a Promega GloMax-Multi+ plate reader at 2, 4, and 8 h after CTG addition. […] The B-score, representing a plate-based statistical approach for correcting row, column, and edge effects, was also calculated for each compound in the library (75).

Structure (SMILES)	% Inhibition
Cc1cc2nc3c(=O)[nH]c(=O)nc-3n(C[C@H](O)[C@H](O)[C@H](O)CO)c2cc1C	14.9%
Cc1cc(N)c2ccccc2[n+]1CCCCCCCCCC[n+]1c(C)cc(N)c2ccccc21	69%
C=CCCCCCCCCC(=O)O [735790-L3]	30.5%
CC[C@H](C)[C@@H]1NC(=O)[C@H](Cc2ccc(OC)cc2)NC(=O)CCCSC[C@@H](C(=O)N2CCC[C@H]2C(=O)N[C@@H](CC(C)C)C(=O)NCC(N)=O)NC(=O)[C@H](CC(N)=O)NC(=O)[C@H](CCC(N)=O)NC1=O (Y(Me)IQNCPLG-NH2; linker N-5 via X1)	9.07%
CC[C@]1(O)C[C@H]2CN(CCc3c([nH]c4ccccc34)[C@@](C(=O)OC)(c3cc4c(cc3OC)N(C=O)[C@H]3[C@@](O)(C(=O)OC)[C@H](OC(C)=O)[C@]5(CC)C=CCN6CC[C@]43[C@@H]65)C2)C1	9.62%
CC[C@H]1OC(=O)[C@H](C)[C@@H](O[C@H]2C[C@@](C)(OC)[C@@H](O)[C@H](C)O2)[C@H](C)[C@@H](O[C@@H]2O[C@H](C)C[C@H](N(C)C)[C@H]2O)[C@](C)(O)C[C@@H](C)C(=O)[C@H](C)[C@@H](O)[C@]1(C)O [129937-L7]	19.9%
COc1ccc2c(c1)N(C[C@H](C)CN(C)C)c1ccccc1S2	2.52%
CN(C)CCC[C@@]1(c2ccc(F)cc2)OCc2cc(C#N)ccc21 [131042-L5]	29.1%
O=C(Nc1ccccc1)OCC(CN1CCCCC1)OC(=O)Nc1ccccc1 (stereo not drawn)	9.34%
Cc1ccc(S(=O)(=O)NC(=O)NN2CCCCCC2)cc1	32%
CCN(CC)CCNC(=O)c1c(C)[nH]c(/C=C2\C(=O)Nc3ccc(F)cc32)c1C	6.48%
CCN[C@@H](C)Cc1cccc(C(F)(F)F)c1	20.1%
OCCN1CCN(CCCN2c3ccccc3Sc3ccc(Cl)cc32)CC1	33.5%
CNCCC[C@]12CC[C@H](c3ccccc31)c1ccccc12	23.8%
N=C(N)NCC1COC2(CCCCC2)O1 (stereo not drawn)	21.2%
CCOC(=O)c1ncn2c1CN(C)C(=O)c1cc(F)ccc1-2	7.85%
O=S(=O)(O)CCSSCCS(=O)(=O)O	37.4%
Clc1ccc(CSC(Cn2ccnc2)c2ccc(Cl)cc2Cl)cc1 (stereo not drawn)	15.3%
Nc1ccc(S(=O)(=O)O)cc1	31.3%
Cc1ccc(S(=O)(=O)NC(=O)NN2CC3CCCC3C2)cc1 (stereo not drawn)	10.2%
CO/N=C(/C(=O)NC1C(=O)N2C(C(=O)O)=C(C[N+]3(C)CCCC3)CSC12)c1csc(N)n1 (stereo not drawn)	21.4%
N=C(N)N	14.8%
C=CCC1(C(C)CCC)C(=O)NC(=O)NC1=O (stereo not drawn)	11.2%
CCC(=O)NCC[C@@H]1CCc2ccc3c(c21)CCO3	16.9%
CCCCC[C@H](O)/C=C/[C@H]1[C@H](O)CC(=O)[C@@H]1CCCCCCC(=O)O [285959-L6]	-5.58%
CC(C)c1nc(N(C)S(C)(=O)=O)nc(-c2ccc(F)cc2)c1/C=C/[C@@H](O)C[C@@H](O)CC(=O)O	35.4%

Structure (SMILES)	% Inhibition
COc1ccc2cc1Oc1ccc(cc1)C[C@H]1c3c(cc4c(c3Oc3cc5c(cc3OC)CCN(C)[C@@H]5C2)OCO4)CCN1C	-18.5%
c1ccc(-c2ccc(C(c3ccccc3)n3ccnc3)cc2)cc1 (stereo not drawn)	2.05%
Cc1cc(-c2ccc(/N=N/c3ccc4c(S(=O)(=O)O)cc(S(=O)(=O)O)c(N)c4c3O)c(C)c2)ccc1/N=N/c1ccc2c(S(=O)(=O)O)cc(S(=O)(=O)O)c(N)c2c1O	73.9%
CC[C@H]1OC(=O)[C@H](C)[C@@H](O[C@H]2C[C@@](C)(OC)[C@@H](O)[C@H](C)O2)[C@H](C)[C@@H](O[C@@H]2O[C@H](C)C[C@H](N(C)C)[C@H]2O)[C@](C)(O)C[C@@H](C)CN(C)[C@H](C)[C@@H](O)[C@]1(C)O	23.9%
COC(=O)C1[C@H]2C[C@H]3c4[nH]c5ccccc5c4CCN3C[C@@H]2CC[C@@H]1O (stereo partly drawn)	22.5%
CN1C2CCC1CC(OC(=O)[C@H](CO)c1ccccc1)C2 (stereo partly drawn)	23%
C[C@]12CCC3c4ccc(OS(=O)(=O)O)cc4CCC3C1CCC2=O (stereo partly drawn)	-1.63%
CCCCCCCCCCCCCCCC[N+](C)(C)C	56.1%
CC(=O)OCC(=O)[C@@]12OC(C)(C)O[C@@H]1C[C@H]1[C@@H]3C[C@H](F)C4=CC(=O)C=C[C@]4(C)[C@@]3(F)[C@@H](O)C[C@@]12C	11.4%
CCC(=O)OCC(=O)[C@@]1(OC(=O)CC)[C@H](C)CC2C3C([C@@H](O)C[C@@]21C)[C@@]1(C)C=CC(=O)C=C1C[C@H]3Cl (stereo partly drawn)	13.3%
CN/C(=C\[N+](=O)[O-])NCCSCc1ccc(CN(C)C)o1	68.1%
Nc1c2c(nc3ccccc13)CCCC2	30.5%
C[N+]1(C)[C@H]2CC(OC(=O)[C@H](CO)c3ccccc3)C[C@H]1C1OC12 (stereo partly drawn)	14.3%
CCCCC(F)(F)[C@@]1(O)CC[C@H]2[C@@H](CC(=O)[C@@H]2CCCCCCC(=O)O)O1	20.6%
CCN(CC)C(=O)C1(c2ccccc2)CC1CN (stereo not drawn)	21.4%
C[C@@H]1O[C@@H](O[C@H]2C[C@@H](O)[C@]3(CO)[C@H]4[C@H](O)C[C@]5(C)[C@@H](C6=CC(=O)OC6)CC[C@]5(O)[C@@H]4CC[C@]3(O)C2)[C@H](O)[C@H](O)[C@H]1O	10.8%
CN/C(=C/[N+](=O)[O-])NCCSCc1ccc(CN(C)C)o1	7.74%
CC[C@@H]1OC(OC(c2c[nH]cn2)C(NC(=O)c2nc(C(CC(N)=O)NCC(N)C(N)=O)nc(N)c2C)C(=O)NC(C)C(O)C(C)C(=O)NC(C(=O)NCCc2nc(-c3nc(C(=O)NCCCCN=C(N)N)cs3)cs2)C(C)O)[C@@H](O[C@H]2O[C@H](CO)[C@@H](O)[C@H](OC(N)=O)[C@@H]2O)[C@@H](C)[C@@H]1C (stereo partly drawn)	-5.83%
CN1[C@@H]2C[C@@H](OC(=O)[C@H](CO)c3ccccc3)C[C@H]1[C@@H]1O[C@@H]12	20.7%
C[C@]12C=CC(=O)C=C1CCC1C2[C@@H](O)C[C@@]2(C)C1CC[C@]2(O)C(=O)COP(=O)(O)O (stereo partly drawn)	5.73%
COCc1c(C(C)C)nc(C(C)C)c(/C=C/[C@@H](O)C[C@@H](O)CC(=O)O)c1-c1ccc(F)cc1	66.1%
C[C@H](CCC(=O)O)[C@H]1CCC2C3C(=O)CC4CC(=O)CC[C@]4(C)C3CC(=O)[C@@]21C (stereo partly drawn)	17.3%
CC[N+](CC)(CC(=O)Nc1c(C)cccc1C)Cc1ccccc1	14%
COc1ccc(OC)c(C(O)C(C)N)c1 (stereo not drawn)	16.7%
COCCCOc1cc(C[C@@H](C[C@H](N)[C@@H](O)C[C@H](C(=O)NCC(C)(C)C(N)=O)C(C)C)C(C)C)ccc1OC	-4.92%
